Measurements reported in PubChem BioAssay (Tox21).
Values joined by “and” are separate entries in the source; they are usually repeats but may differ in a detail not shown here. Equal entries are not always repeated. Results filed as inconclusive are left out. The source holds several records for some structures; these can differ, active in one and inactive in another. Active and inactive are the calls of the source. Unless noted, calls follow the shape of the dose curve; as a rule, active = well fitted curve in the direction sought with a large enough effect in the repeat runs; inconclusive = weak or mixed curves; inactive = no such curve, though single readings can be large; an effect the other way counts as inactive or inconclusive.

What was measured:
[1] = qHTS assay to identify small molecule antagonists of the sonic hedgehog signaling (Shh) pathway (AID 1259369; calls by dose curve; also: nearly all actives have a fitted effect of over 45% in size; also: potency is read from the fitted curve at half-maximal effect)
How it was run: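 Conditioned medium drives Shh signalling in 3T3Gli1-Luc cells; compounds in DMSO co-applied, 24hr at 37 C, then luciferase luminescence.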

[2] = qHTS assay to identify small molecule agonists of the androgen receptor (AR) signaling pathway in the presence of an antagonist - cell viability counter screen (AID 1259379); also: nearly all actives have a fitted effect of over 25% in size; also: potency is read from the fitted curve at half-maximal effect
How it was run: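 A CellTiter-Fluor read-out measured viability of MDA-kb2 reporter cells (MMTV promoter with AR and GR response elements). Treatment: nilutamide 3.0uM final with compounds at 15 concentrations, 16 hr, 37C, 0% CO2.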

[3] = qHTS assay to identify small molecule agonists of the estrogen receptor beta (ER-beta) signaling pathway - cell viability counter screen (AID 1259380); also: nearly all actives have a fitted effect of over 30% in size; also: potency is read from the fitted curve at half-maximal effect
How it was run: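 Cells used were ER-beta-UAS-bla HEK293T in medium with 2% charcoal-stripped FBS. They were treated for 16 hr at 37C. Viability came from CellTiter-Glo luminescence.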

[4] = qHTS assay to identify small molecule antagonists of the estrogen receptor beta (ER-beta) signaling pathway - cell viability counter screen (AID 1259382); also: nearly all actives have a fitted effect of over 55% in size; also: potency is read from the fitted curve at half-maximal effect
How it was run: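 Agonist-stimulated (1nM E2) ER-beta-UAS-bla HEK293T cells are incubated with library compounds for 16 hr at 37C. Cell viability is then assessed in the reporter-assay wells by adding CellTiter-Glo and reading luminescence after 30 min.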

[5] = qHTS assay to identify small molecule agonists or antagonists of the thyroid stimulating hormone receptor (TSHR) signaling pathway - wild type cell line counter screen (AID 1259384; calls by dose curve)
How it was run: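 Wild-type Hek293 cells, 800/well, 18 h at 37C, then compound with Ro20-1724 for 30 min RT. cAMP by HTRF (cAMP-d2/anti-cAMP cryptate), 1 h RT, fluorescence read. 15 concentrations, triplicates.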

[6] = biological target: Thyrotropin receptor (Homo sapiens) (UniProt P16473); assay: qHTS assay to identify small molecule antagonists of the thyroid stimulating hormone receptor (TSHR) signaling pathway (AID 1259385; calls by dose curve; also: nearly all actives have a fitted effect of over 20% in size)
Chain of Thyrotropin receptor (Homo sapiens) (P16473 whole entry, looked up): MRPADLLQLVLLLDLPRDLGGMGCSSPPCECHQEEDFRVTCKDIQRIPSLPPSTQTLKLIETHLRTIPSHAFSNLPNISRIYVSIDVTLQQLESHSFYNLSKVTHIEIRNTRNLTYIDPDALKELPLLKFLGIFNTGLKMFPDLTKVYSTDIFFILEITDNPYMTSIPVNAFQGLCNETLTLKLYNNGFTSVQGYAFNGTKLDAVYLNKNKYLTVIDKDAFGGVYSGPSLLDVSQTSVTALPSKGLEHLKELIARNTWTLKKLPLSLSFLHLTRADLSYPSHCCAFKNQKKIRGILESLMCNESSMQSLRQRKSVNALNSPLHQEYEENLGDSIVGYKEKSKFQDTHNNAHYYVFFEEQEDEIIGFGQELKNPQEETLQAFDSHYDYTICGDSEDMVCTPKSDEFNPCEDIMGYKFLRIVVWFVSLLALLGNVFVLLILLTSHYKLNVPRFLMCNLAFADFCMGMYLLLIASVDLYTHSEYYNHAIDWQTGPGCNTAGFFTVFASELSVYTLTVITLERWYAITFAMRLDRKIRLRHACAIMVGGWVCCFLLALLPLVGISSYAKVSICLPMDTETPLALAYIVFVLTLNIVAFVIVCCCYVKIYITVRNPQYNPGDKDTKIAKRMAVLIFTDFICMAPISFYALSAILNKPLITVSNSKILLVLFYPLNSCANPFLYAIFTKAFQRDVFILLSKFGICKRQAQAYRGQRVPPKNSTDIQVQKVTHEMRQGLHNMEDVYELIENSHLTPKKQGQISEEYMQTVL
How it was run: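 TSHR-HEK293 cells (800/well) plated 18 h, then compounds with Ro20-1724 and TSH at 1.5 ng/mL final, 30 min at room temperature. cAMP quantified by HTRF (cAMP-d2/anti-cAMP-cryptate, 1 h); 15 concentrations in triplicate.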

[7] = qHTS assay to identify small molecule agonists of the estrogen receptor alpha (ER-alpha) signaling pathway in the presence of an antagonist - cell viability counter screen (AID 1259386);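 also: cells exposed to compounds for 22 h at 37 °C before the viability read; nearly all actives have a fitted effect of over 30% in size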; also: potency is read from the fitted curve at half-maximal effect
How it was run: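 ICI-182,780 at 10.0nM final accompanies the compound titration (15 concentrations, 22hr, 37C) on VM7Luc4E2 cells. The CellTiter-Fluor fluorescence readout runs in the same wells as the luciferase assay.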

[8] = biological target: Progesterone receptor (Homo sapiens) (UniProt P06401); assay: qHTS assay to identify small molecule agonists of the progesterone receptor (PR) signaling pathway (AID 1346784; calls by dose curve; also: nearly all actives have a fitted effect of over 30% in size)
Chain of Progesterone receptor (Homo sapiens) (P06401 whole entry, looked up): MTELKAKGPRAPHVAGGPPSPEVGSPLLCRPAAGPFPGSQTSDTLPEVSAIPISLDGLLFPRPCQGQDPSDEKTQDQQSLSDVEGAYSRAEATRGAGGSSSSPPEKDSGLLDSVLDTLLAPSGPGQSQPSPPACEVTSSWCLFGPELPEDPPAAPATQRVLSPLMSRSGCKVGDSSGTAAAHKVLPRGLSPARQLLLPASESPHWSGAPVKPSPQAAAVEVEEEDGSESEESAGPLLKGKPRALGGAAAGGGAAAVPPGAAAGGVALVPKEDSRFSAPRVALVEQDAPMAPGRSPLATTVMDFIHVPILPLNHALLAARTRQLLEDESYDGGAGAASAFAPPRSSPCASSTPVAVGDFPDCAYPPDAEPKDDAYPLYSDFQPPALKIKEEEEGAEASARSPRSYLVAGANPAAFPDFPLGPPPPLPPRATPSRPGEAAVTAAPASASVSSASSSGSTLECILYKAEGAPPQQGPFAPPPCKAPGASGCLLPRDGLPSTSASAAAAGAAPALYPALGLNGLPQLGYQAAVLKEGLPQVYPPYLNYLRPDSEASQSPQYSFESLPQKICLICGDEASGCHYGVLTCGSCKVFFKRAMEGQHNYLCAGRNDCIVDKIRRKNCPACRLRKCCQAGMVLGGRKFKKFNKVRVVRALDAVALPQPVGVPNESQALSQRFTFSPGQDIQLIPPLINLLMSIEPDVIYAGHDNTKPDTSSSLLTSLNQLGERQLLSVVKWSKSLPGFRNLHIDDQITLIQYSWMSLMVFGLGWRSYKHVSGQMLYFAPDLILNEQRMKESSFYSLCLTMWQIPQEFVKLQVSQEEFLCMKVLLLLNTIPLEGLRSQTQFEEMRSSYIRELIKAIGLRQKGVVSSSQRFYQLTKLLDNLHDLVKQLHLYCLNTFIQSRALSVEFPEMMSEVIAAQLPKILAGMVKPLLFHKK
How it was run: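 Compounds were tested for PR agonism in HEK 293T cells bearing a beta-lactamase gene under UAS control. Treatment lasted 16 hr at 37C; signal came from fluorescence of a FRET substrate.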

[9] = biological target: Progesterone receptor (Homo sapiens) (UniProt P06401); assay: qHTS assay to identify small molecule antagonists of the progesterone receptor (PR) signaling pathway (AID 1346795; active = well fitted inhibition curve with a large enough effect in the signal ratio in the repeat runs, not every such curve was filed as active; the % refers to the signal ratio; also: potency is read from the fitted curve at half-maximal effect)
How it was run: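 In HEK293T cells bearing the PR-UAS-bla reporter, compound effects on promegestone-driven (1 nM) beta-lactamase expression are assessed after 16 hr using a fluorescent FRET substrate incubated 2 hr at room temperature.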

[10] = qHTS assay to identify small molecule antagonists of the progesterone receptor (PR) signaling pathway - cell viability counter screen (AID 1346798); also: series mostly up to about 92 µM; nearly all actives have a fitted effect of over 50% in size
How it was run: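 Following a 4 hr attachment, PR-UAS-bla HEK293T cells in charcoal-stripped FBS medium were exposed to compounds with R5020 for 16 hr; CellTiter-Glo was added and luminescence read after 30 min at room temperature.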

[11] = qHTS assay to identify small molecule agonists of the progesterone receptor (PR) signaling pathway - cell viability counter screen (AID 1346799; calls by dose curve; also: nearly all actives have a fitted effect of over 45% in size; also: potency is read from the fitted curve at half-maximal effect)
How it was run: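 Here, 3,000 PR-UAS-bla HEK293T cells per well were treated with compounds for 16 hr after a 6 hr preincubation at 37C and 5% CO2; cell viability is the CellTiter-Glo luminescence signal.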

[12] = qHTS assay to identify small molecule antagonists of the TGF-beta/Smad signaling pathway - cell viability counter screen (AID 1346824); also: nearly all actives have a fitted effect of over 50% in size
How it was run: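 SBE-bla HEK 293T cells, incubated overnight, then compound plus 0.25 ng/mL TGF-beta1 (stock added) for 5 hr at 37 C. Viability was read in the same wells by CellTiter-Glo luminescence after 30 min at room temperature.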

[13] = qHTS assay to identify small molecule agonists of the TGF-beta/Smad signaling pathway - cell viability counter screen (AID 1346829); also: top concentration of the series differs between compounds; nearly all actives have a fitted effect of over 45% in size
How it was run: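 Compound-treated SBE-bla HEK 293T cells (5 hr, 37 C) were assessed for viability with CellTiter-Glo in parallel with the reporter read.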

[14] = qHTS assay to identify small molecule agonists of the TGF-beta/Smad signaling pathway (AID 1346859; active = well fitted activation curve with a large enough effect in the signal ratio in the repeat runs, not every such curve was filed as active; the % refers to the signal ratio; also: series mostly up to about 77 µM)
How it was run: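 Each well held 4,000 SBE-bla HEK 293T cells incubated overnight before compound addition; 5 hr later the cleavable FRET substrate went on for 2 hr at room temperature, and fluorescence was read at two emissions.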

[15] = biological target: Thyrotropin-releasing hormone receptor (Homo sapiens) (UniProt P34981); assay: qHTS assay to identify small molecule agonists of the thyrotropin-releasing hormone receptor (TRHR) signaling pathway (AID 1346891; calls by dose curve; also: series mostly up to about 58 µM)
Chain of Thyrotropin-releasing hormone receptor (Homo sapiens) (P34981 whole entry, looked up): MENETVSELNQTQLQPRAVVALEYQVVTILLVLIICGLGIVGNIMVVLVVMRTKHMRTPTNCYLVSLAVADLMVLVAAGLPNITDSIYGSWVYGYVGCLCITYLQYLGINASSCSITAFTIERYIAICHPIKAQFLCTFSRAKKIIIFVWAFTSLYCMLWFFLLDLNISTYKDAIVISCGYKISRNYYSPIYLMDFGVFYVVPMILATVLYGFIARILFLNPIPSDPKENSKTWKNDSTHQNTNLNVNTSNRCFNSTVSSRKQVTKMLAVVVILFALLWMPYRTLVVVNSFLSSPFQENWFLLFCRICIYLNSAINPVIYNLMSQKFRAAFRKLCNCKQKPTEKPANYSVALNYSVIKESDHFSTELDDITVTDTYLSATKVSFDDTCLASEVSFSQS
How it was run: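 Screening of agonists relied on calcium signalling in HEK293 cells expressing human TRHR: dye loading 2 h at 37 °C preceded compound addition and a 3-min fluorescence time course.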

[16] = biological target: Estrogen receptor (Homo sapiens) (UniProt P03372); assay: qHTS assay to identify small molecule agonists of the estrogen receptor alpha (ER-alpha) signaling pathway in the presence of an antagonist (AID 1259383; calls by dose curve; also: nearly all actives have a fitted effect of over 15% in size; also: potency is read from the fitted curve at half-maximal effect; as to activation: top concentration of the series differs between compounds)
Chain of Estrogen receptor (Homo sapiens) (P03372 whole entry, looked up): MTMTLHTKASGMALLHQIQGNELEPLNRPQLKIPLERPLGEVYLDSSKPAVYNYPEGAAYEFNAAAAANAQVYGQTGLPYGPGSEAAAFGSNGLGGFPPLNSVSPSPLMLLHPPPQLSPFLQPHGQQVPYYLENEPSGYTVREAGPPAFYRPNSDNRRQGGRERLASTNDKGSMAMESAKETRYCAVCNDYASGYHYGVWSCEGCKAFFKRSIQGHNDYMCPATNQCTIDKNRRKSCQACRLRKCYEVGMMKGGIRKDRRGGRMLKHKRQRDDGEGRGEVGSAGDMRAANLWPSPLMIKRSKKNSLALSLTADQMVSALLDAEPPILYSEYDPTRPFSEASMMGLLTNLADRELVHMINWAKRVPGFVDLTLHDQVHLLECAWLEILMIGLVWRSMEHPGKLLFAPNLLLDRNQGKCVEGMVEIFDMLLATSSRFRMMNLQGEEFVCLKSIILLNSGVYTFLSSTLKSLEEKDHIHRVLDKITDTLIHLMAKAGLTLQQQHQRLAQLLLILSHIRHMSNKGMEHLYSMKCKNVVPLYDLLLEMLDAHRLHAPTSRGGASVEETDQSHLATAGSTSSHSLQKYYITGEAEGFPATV
How it was run: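 Using VM7Luc4E2 cells seeded 24hr before treatment, antagonist ICI-182,780 (10.0nM final) was added, followed by compounds at 15 concentrations. Plates incubated 22hr; ONE-Glo luminescence quantified reporter activity.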

[17] = biological target: Thyrotropin-releasing hormone receptor (Homo sapiens) (UniProt P34981); assay: qHTS assay to identify small molecule antagonists of the thyrotropin-releasing hormone receptor (TRHR) signaling pathway (AID 1346877; active = well fitted inhibition curve with a large enough effect in the repeat runs, not every such curve was filed as active; also: series mostly up to about 51 µM)
How it was run: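 Screening used HEK293 cells engineered with TRHR, with a brief 5 min room-temperature compound exposure preceding addition of TRH to 1 nM. The read-out was kinetic calcium-dye fluorescence, concentration-response from 15 doses in triplicate.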

Measured: Potency

Cc1ccc(C)c(S(=O)(=O)O)c1
not listed: [16] | [17]
inactive: all other assays above

CC1(C)[C@@H](O[C@H]2O[C@H](C(=O)O)[C@@H](O)[C@H](O)[C@H]2O[C@@H]2O[C@H](C(=O)O)[C@@H](O)[C@H](O)[C@H]2O)CC[C@]2(C)[C@H]3C(=O)C=C4[C@@H]5C[C@@](C)(C(=O)O)CC[C@]5(C)CC[C@@]4(C)[C@]3(C)CC[C@@H]12
not listed: [15] | [16] | [17]
inactive: all other assays above

CC(=O)c1nccs1
not listed: [17]
inactive: all other assays above

O=c1n(CCCN2CCN(c3cccc(Cl)c3)CC2)nc2ccccn12
active: [3] 24.3 µM
not listed: [15] | [16] | [17]
inactive: all other assays above

NC(=O)c1ncn([C@@H]2O[C@H](CO)[C@@H](O)[C@H]2O)n1
not listed: [5] | [6] | [10] | [11] | [16]
inactive: all other assays above

COc1ccccc1[N+](=O)[O-]
not listed: [5] | [6] | [16]
inactive: all other assays above

Cc1ccc(Cl)cc1
inactive: all assays above

OB(O)O
inactive: all assays above

COc1ccc2cc3[n+](cc2c1OC)CCc1cc2c(cc1-3)OCO2
active: [2] 4.89 µM and 8.41 µM | [3] 48.9 µM | [7] 27.5 µM and 26.6 µM
not listed: [5] | [6] | [11] | [17]
inactive: all other assays above

Cc1cc(C)c(O)c(C)c1
not listed: [17]
inactive: all other assays above

CC(C)(C)NC[C@H](O)COc1nsnc1N1CCOCC1
not listed: [5] | [6] | [15] | [16] | [17]
inactive: all other assays above

Cc1ncc(CO)c(CO)c1O
not listed: [16]
inactive: all other assays above

O=C1O[C@H]([C@H](O)CO)C(O)=C1O
not listed: [15] | [16] | [17]
inactive: all other assays above

NC(N)=S
not listed: [17]
inactive: all other assays above

C=C1C[C@]23C[C@@]1(O)CC[C@H]2[C@@]12C=C[C@H](O)[C@@](C)(C(=O)O1)[C@H]2[C@@H]3C(=O)O
not listed: [15] | [16] | [17]
inactive: all other assays above

CC1(C)C(=O)N(Cl)C(=O)N1Cl
not listed: [17]
inactive: all other assays above

CC(=O)OC/C=C(\C)CCC=C(C)C
not listed: [11] | [15] | [17]
inactive: all other assays above

O=C(O)C1=NN(c2ccc(S(=O)(=O)O)cc2)C(=O)C1
not listed: [17]
inactive: all other assays above

CC(=O)OC(C)(C)C1CC=C(C)CC1 (stereo not drawn)
not listed: [17]
inactive: all other assays above

O=c1c(O)c(-c2ccc(O)c(O)c2)oc2cc(O)cc(O)c12
48.6 µM (active) and inactive: [2]
24.4 µM (active) and inactive: [16]
active: [9] 15.4 µM and 16.8 µM
not listed: [13]
inactive: all other assays above

O=C1OC(=O)c2c(Cl)c(Cl)c(Cl)c(Cl)c21
not listed: [16] | [17]
inactive: all other assays above

OC[C@H]1O[C@@H](Oc2ccc(O)cc2)[C@H](O)[C@@H](O)[C@@H]1O
inactive: all assays above

Clc1cccc(Cl)c1NC1=NCCN1
not listed: [15] | [16] | [17]
inactive: all other assays above

O=C(c1ccccc1)c1ccc(O)c(O)c1O
active: [1] 54.9 µM | [7] 61.6 µM
not listed: [2] | [6] | [9]
inactive: all other assays above

CC1=CC(=O)CC(C)(C)C1
active: [3] 6.29 µM | [11] 19.9 µM
14.1 µM (active) and inactive: [4]
not listed: [10] | [16]
inactive: all other assays above
